A short description of experiment [1]: NCI Yeast Anticancer Drug Screen. Data for the rad50 strain (AID 155).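 Note: 0% = growth of vehicle-only cultures of the same strain.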 Particulars: S. cerevisiae rad50 strain growth inhibition; at 50.0 µM; stronger effect = higher value. In short, it runs like this: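 DNA repair mutant yeast, compound exposure, growth read-out; inhibition is taken relative to vehicle.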
Experiment [2] can be described thus: NCI Yeast Anticancer Drug Screen. Data for the mec2-1 strain (AID 157). Particulars: S. cerevisiae mec2-1 strain, at 50.0 µM, stronger effect = higher value. The gist of the method: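 Strain: mec2-1 (DNA repair/cell cycle alteration). Compound exposure, then growth measured; inhibition expressed relative to vehicle.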
Experiment [3] can be described thus: NCI Yeast Anticancer Drug Screen. Data for the sgs1 mgt1 strain (AID 161).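 Note: 0% = growth of cultures given vehicle only.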 Particulars: S. cerevisiae sgs1 mgt1 strain, at 50.0 µM, stronger effect = higher value. The gist of the method:
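Read-out: growth inhibition vs vehicle controls. Cells: mutant yeast strain deficient in DNA damage repair.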

Experiment [4] can be described thus: NCI Yeast Anticancer Drug Screen. Data for the cln2 rad14 strain (AID 165).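 Note: 0% = growth equal to vehicle treated cultures.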 The following applies: S. cerevisiae cln2 rad14 strain, at 50.0 µM, stronger effect = higher value. The gist of the method: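 Compounds are applied to the cln2 rad14 yeast strain, and growth is then compared with that of vehicle-treated cultures to give inhibition.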
Experiment [5] is described as follows: NCI Yeast Anticancer Drug Screen. Data for the bub3 strain (AID 167). The following applies: S. cerevisiae bub3 mutant strain, at 50.0 µM, stronger effect = higher value. The gist of the method:
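In this screen, a yeast mutant lacking normal mitotic checkpoint function is challenged with compound. Relative growth versus vehicle gives the inhibition value.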

A short description of experiment [6]: NCI Yeast Anticancer Drug Screen. Data for the mlh1 rad18 strain (AID 175). Particulars: S. cerevisiae mlh1 rad18 strain growth inhibition; at 50.0 µM; stronger effect = higher value. The gist of the method:
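Read-out is yeast growth inhibition, calculated against vehicle-only controls. The compound was applied to a strain engineered with DNA damage repair alterations.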

This is part of a sample that, as a whole, favours compounds with a hit. Of some 79,000 tested, about 15% had one in any assay. Values without a mark were called inactive. Active and inactive are the calls of the source. Cut-off read from the data, not from the text of the source: active = growth inhibition above about 70%; inactive = the rest.

As for `COc1ccc(C2OCCCO2)cc1`, the growth inhibition in experiment [1] was 13.5%; in experiment [2], -19.1%; in experiment [3], -6.45%; in experiment [4], -34.4%; in experiment [5] it was -27.4%; in experiment [6] it was 4.45%.
For the molecule `CN(C)S(=O)(=O)c1ccc(Nc2ccc(O)c3c2C(=O)c2c([N+](=O)[O-])ccc(O)c2C3=O)cc1`, the growth inhibition in experiment [1] is 54.9%; in experiment [2] it was 13.4%; in experiment [3] it was -31.9%; in experiment [4], -8.3%; in experiment [5] it was -27.8%; in experiment [6], 26.1%.
For the molecule `COC(=O)C1C2CC3c4[nH]c5cc(OC)ccc5c4CCN3CC2CC(OC(=O)CCc2cc(OC)c(OC)c(OC)c2)C1OC` (stereo not given), the growth inhibition is -3.35% in experiment [1]; -0.2% in experiment [2]; 4.25% in experiment [3]; 13.4% in experiment [4]; 14.7% in experiment [5]; 9.85% in experiment [6].
Take `O=c1n(-c2ccc(Cl)c(Cl)c2)c(=O)n(-c2ccc(Cl)c(Cl)c2)c(=O)n1-c1ccc(Cl)c(Cl)c1`: the growth inhibition in experiment [1] is 3.5%; in experiment [2], 5.25%; in experiment [3], 9.35%; in experiment [4] it was -44.1%; in experiment [5], -3.85%; in experiment [6], 4.3%.
`O=[N+]([O-])c1ccc(S(=O)(=O)N(CCCBr)c2ccccc2)cc1`: the growth inhibition was 48.4% in experiment [1]; 42.6% in experiment [2]; 72.7% (active) in experiment [3]; 24.6% in experiment [4]; 44.5% in experiment [5]; 74.3% (active) in experiment [6].
Regarding `Cc1ccc(/C(O)=C/c2nc3c(nc2NC24CC5CC(CC(C5)C2)C4)c(=O)oc2ccccc23)cc1`, the growth inhibition is 5.65% in experiment [1]; -0.65% in experiment [2]; -6.7% in experiment [3]; -3.7% in experiment [4]; 6.1% in experiment [5]; 1.85% in experiment [6].
For `CC1=CC(/C=C(\C)CCCc2ccoc2)C2(OC(=O)C(C)=C2O)[C@H]2C1CC[C@@H]2C` (stereo not given in full), the growth inhibition in experiment [1] was 49.9%; in experiment [2] it was 58.3%; in experiment [3], 53.5%; in experiment [4], 66%; in experiment [5] it was 55.5%; in experiment [6] it was 54.9%.
Consider `Brc1cnc2nc(Cc3ccccc3)[nH]c2c1`, for which the growth inhibition was 5.05% in experiment [1]; 7.7% in experiment [2]; 17.3% in experiment [3]; -52.3% in experiment [4]; 27% in experiment [5]; 2.9% in experiment [6].
As to `CC1(C)C(CCO)CC1CCO` (stereo not given), the growth inhibition in experiment [1] was 2.25%; in experiment [2], -2.5%; in experiment [3], -1.45%; in experiment [4] it was -0.45%; in experiment [5] it was 0.4%; in experiment [6], -7.5%.
For `CCC(/C=C\C(C)C1CCC2C3CC=C4CC(OS(=O)(=O)c5ccc(C)cc5)CCC4(C)C3CCC12C)C(C)C` (stereo not given), the growth inhibition in experiment [1] is -9.9%; in experiment [2] it was -3.95%; in experiment [3], -16.6%; in experiment [4], -5.6%; in experiment [5], 1.1%; in experiment [6], -32.1%.
`O=C(CCc1ccccc1)NC(=S)Nc1cccc([N+](=O)[O-])c1`: the growth inhibition in experiment [1] is -1.75%; in experiment [2], 25.9%; in experiment [3] it was 53.5%; in experiment [4], -13.8%; in experiment [5] it was 52.2%; in experiment [6] it was 86% (active).
Take `CC1(C)C2CC=C(/C=N\Nc3ccc([N+](=O)[O-])cc3[N+](=O)[O-])C1C2` (stereo not given): the growth inhibition in experiment [1] is -1.5%; in experiment [2] it was 1.95%; in experiment [3], -2.3%; in experiment [4], -3.35%; in experiment [5], -11.6%; in experiment [6] it was -12.1%.
For the molecule `CCOP(=O)(OCC)/C(C#N)=C/c1cc(OC)ccc1OC`, the growth inhibition in experiment [1] was 28.4%; in experiment [2], -4.75%; in experiment [3], -2.65%; in experiment [4], -8.9%; in experiment [5] it was -13.4%; in experiment [6] it was 11.8%.
Consider `O=C(Nc1cc(Cl)c(Cl)cc1Cl)OCc1ccc2c(c1)OCO2`, for which the growth inhibition is -12.1% in experiment [1]; -32.3% in experiment [2]; -14.4% in experiment [3]; 6.25% in experiment [4]; -25.2% in experiment [5]; -14.6% in experiment [6].
`CCOc1ccc(NC(=O)/C=C/c2ccco2)cc1`: the growth inhibition in experiment [1] was -12%; in experiment [2] it was -8.75%; in experiment [3] it was 13.9%; in experiment [4], 22%; in experiment [5], 5.3%; in experiment [6], 3%.
For the molecule `CCCCn1[nH]c(=O)ccc1=O`, the growth inhibition is 16.9% in experiment [1]; 7.6% in experiment [2]; 1.9% in experiment [3]; 11.4% in experiment [4]; -8.45% in experiment [5]; -3.3% in experiment [6].
For `N=C(N)Sc1cc(O)c2ccccc2c1O`, the growth inhibition in experiment [1] was -33%; in experiment [2], -6.45%; in experiment [3], -28.1%; in experiment [4], -45.8%; in experiment [5], 4.1%; in experiment [6], -2%.
For `Nc1nc(Cl)nc(Nc2ccc(-c3cc4ccc(-c5ncc[nH]5)cc4[nH]3)cc2)n1`, the growth inhibition in experiment [1] is 15.5%; in experiment [2] it was 45.5%; in experiment [3], 45.4%; in experiment [4], 31.7%; in experiment [5], -3.6%; in experiment [6], 62.6%.
Consider `COc1ccc(C2OC3=Nc4ccccc4NC3C2=O)cc1OC` (stereo not given), for which the growth inhibition is 11% in experiment [1]; 16.3% in experiment [2]; 20.7% in experiment [3]; 5.25% in experiment [4]; 15.3% in experiment [5]; 16.4% in experiment [6].
As for `COC(=O)C(=O)C1CSC2=C(CS(=O)(=O)c3ccccc32)C1=O` (stereo not given), the growth inhibition is -4.55% in experiment [1]; -9.5% in experiment [2]; -10.6% in experiment [3]; -2.15% in experiment [4]; -17.5% in experiment [5]; -2.1% in experiment [6].

(Values after PubChem BioAssay (NCI).)
